The whole screen tested about 1,200 compounds, of which about 160 (13%) were called active. These entries were drawn from the full list. Unmarked numbers belong to inactive results.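 Rule for the calls: active = activation above the solvent-only control well mean plus 3 SD, set per screening run (cut at about 120% in these data); inactive = the rest.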
Assay: STAT1 reporter activators, IFN-gamma induced, counter-screen for STAT3 activator project, cell-based, NIH 3T3, luciferase luminescence (AID 1318);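 note: 100% = IFN-gamma with DMSO median signal so 100% means no change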
Conditions: NIH 3T3 STAT1-luciferase reporter, at 5.7 µM, hits give high values

Compound	activation (% of control)
COc1ccccc1C1C2=C(COC2=O)Nc2cc3c(cc21)OCO3 (stereo not given)	116%
CCOC(=O)C1CCN(c2ncnc3c2oc2ccc(Br)cc23)CC1	92.6%
Fc1ccc2nc(-c3ccccc3)nc(SCc3nnc(-c4ccccc4)o3)c2c1	96.5%
COc1ccc(/C=N/Nc2ncnc3sc4c(c23)CCCC4)cc1O	139% (active)
N#Cc1c(C(F)(F)F)cc(-c2ccc(Cl)cc2)nc1SCC(=O)O	113%
COc1cc(NS(=O)(=O)c2ccc(N/C=C(\C=O)c3nc4cc(Cl)ccc4o3)cc2)nc(OC)n1	93.1%
O=C(C1CCN(S(=O)(=O)Cc2ccccc2)CC1)N1CCCc2ccccc21	105%
COc1ccc(C)cc1NC(=O)c1[nH]c(C)c(C(C)=O)c1C	100%
Cc1ccc(N=Nc2c(C)[nH]n(-c3ccccc3)c2=O)cc1	106%
Cc1ccc(OCc2nnc(SC3CCc4ccccc4C3=O)n2C)cc1 (stereo not given)	132% (active)
O=[N+]([O-])c1ccc(N2CCN(S(=O)(=O)c3ccc4ccccc4c3)CC2)cc1NCc1ccco1	110%
Cc1ccc(-c2cc(C(=O)Nc3nn[nH]n3)c3ccccc3n2)c(C)c1	97.5%
CC(=O)Nc1ccc(NC(=O)COc2ccccc2C(=O)Nc2cccc(Cl)c2Cl)cc1	100%
CCOC(=O)CN(C)Cc1c[nH]c2ccccc12	88.5%
CSCCC(NC(=O)c1ccco1)C(=O)OCC(=O)Nc1ncc(Cl)c(C)c1Cl (stereo not given)	105%
CCSc1nnc(-c2cc3c(s2)-c2ccccc2CC3)o1	132% (active)
CC(C)CNC(=O)COC(=O)/C=C/c1ccccc1[N+](=O)[O-]	89.1%
Cc1cccc(C(=O)Nc2nnc(Cc3c[nH]c4ccccc34)s2)c1	92.4%
Oc1cccc2ccc(/C=C/c3ccc(Br)s3)nc12	103%
CN1C(=O)/C(=C\c2cc(Br)cs2)c2ccccc21	116%
COC(=O)c1[nH]c2ccccc2c1NS(=O)(=O)c1ccc(OC)cc1OC	92.3%
CSc1nc2sc3c(c2c(=O)[nH]1)CCc1ccccc1-3	95.8%
CCOC(=O)c1c(-c2cccc(C)c2)csc1NC(=O)c1c(-c2ccccc2)noc1C	117%
O=C1CCCN1CCCNc1ncnc2c1[nH]c1ccccc12	82.6%
COC(=O)c1[nH]c2cccc(C)c2c1NC(=O)CN1CCCc2ccccc21	93.5%

Compound	activation (% of control)
C=CCCC(=O)Nc1nc(C)c(-c2csc(Nc3ccc(Cl)cc3)n2)s1	104%
COc1cc(OC)cc(C(=O)N[C@H](C(=O)Nc2nc3ccccc3[nH]2)C(C)C)c1	109%
N#Cc1ccccc1NC(=O)COc1c(Br)cc(Br)c2cccnc12	85.6%
CCNCc1cc2cc(C)ccc2[nH]c1=O	98.7%
Cc1ccc(NC(=O)c2cc([N+](=O)[O-])ccc2Cl)c(O)c1	99.1%
CN1CCN(c2ccc([N+](=O)[O-])c(Sc3nc4ccccc4[nH]3)c2)CC1	96.2%
O=C(O)CS/C(=C\c1ccc(F)cc1)c1nc2ccccc2s1	112%
O=C(O)CSCc1nc2ccccc2s1	120% (active)
COc1cccc(/C=C(/CC(=O)Nc2ccc(N3CCOCC3)cc2)c2nc3ccccc3s2)c1	99.9%
C/C(=N\NC(=O)CNc1cccc2ccccc12)c1ccc(Br)s1	92.6%
CCOC(=O)N1CCN(CC(=O)Nc2cc(C)nn2-c2nc3ccccc3s2)CC1	101%
Oc1c(C=Nc2cccc3nsnc23)ccc2ccccc12	95.4%
c1ccc(-c2cn3c(n2)CCc2ccc4cccnc4c2-3)cc1	94.3%
Cc1cccc(C(=O)N2CCc3c([nH]c4ccccc34)C2CC(C)C)n1 (stereo not given)	118%
O=C(NCc1ccco1)c1cccn2c(=O)c3c4c(sc3nc12)CCCC4	87%
Cn1nc(-c2ccc(Cl)cc2)c2cc(C(=O)NCc3ccco3)sc21	94.9%
Cc1ccc(S(=O)(=O)Nc2nc3ccccc3nc2N2CCc3ccccc3C2)cc1	105%
O=c1[nH]c(CSc2ncc(-c3ccc(F)cc3)n2Cc2ccco2)nc2ccccc12	100%
COc1ccc([N+](=O)[O-])cc1C1NN=C(c2cccc3ccccc23)S1 (stereo not given)	120%
C=CCn1c(-c2ccccc2OCC)n[nH]c1=S	112%
COC(=O)c1[nH]c2ccccc2c1NC(=O)CN1CCCc2ccccc21	106%
COc1cccc(NC(=S)C(C#N)=C2N(C)c3ccccc3N2C)c1	103%
Cc1cccc(N(CC(=O)N=Nc2c(O)[nH]c3ccccc23)S(C)(=O)=O)c1C	107%
O=C(Cc1c[nH]c2ccccc12)OCCOC(=O)Cc1c[nH]c2ccccc12	94.1%
CSc1nc(N(C)NC(=O)c2cccc(C)c2)c2ccccc2n1	107%

Compound	activation (% of control)
Cc1ccc(/C=N/NC(=O)COc2ccccc2-c2ccccc2)cc1	114%
COc1ccc(Cl)cc1NC(=O)c1oc(C)nc1C	98.8%
COc1nc(N=C(N)N)nc2c(C)cccc12	102%
C/C(=N\c1nc2ccccc2n1C)c1cc(Cl)ccc1O	92.8%
COc1ccccc1-c1nnc(NC(=O)c2ccc3ncsc3c2)o1	137% (active)
Cc1nc(N=C(N)N)nc2c(C)cccc12	104%
COc1ccccc1-c1nnc(SCC(=O)N2CC(C)CC(C)C2)o1 (stereo not given)	97%
Cc1ccc(Nc2nc(-c3sc(NC(=O)c4ccccc4)nc3C)cs2)cc1	105%
Cc1ccc(C2=NN(C)c3nc4ccccc4n3C2)cc1	101%
COc1ccccc1N1CCN(C(=O)c2cc3c(-c4ccc(Cl)cc4)nn(C)c3s2)CC1	93.1%
OC(COc1ccc2ccccc2c1)CN1CCOCC1 (stereo not given)	118%
Cc1csc2ncc(C(=O)N(Cc3ccccc3)c3ccccn3)c(=O)n12	103%
NC(=O)CSc1c[nH]c2ccccc12	99.4%
Cn1cccc1C(=O)Nc1nccs1	104%
CCCS(=O)(=O)Nc1c(C(=O)O)[nH]c2ccccc12	94.9%
COc1ccc(-c2c3c(=O)n(C)c(=O)n(C)c3cn2-c2cccc(OC)c2)cc1	101%
CCn1c(SCC(=O)N/N=C/C=C/c2ccccc2[N+](=O)[O-])nnc1-c1ccccc1	89.9%
COc1ccc(C2c3[nH]c4ccccc4c3CCN2CCCn2cccn2)cc1C (stereo not given)	95.6%
COc1ccc(NC(=O)ON=C2c3ccccc3-c3ccccc32)cc1	107%
Cc1nc2ccccc2cc1O	87.9%
CCCCC(=O)Nc1nc(C)c(-c2csc(Nc3ccc(Cl)cc3)n2)s1	102%
CCOc1ccc(C2c3[nH]c4ccccc4c3CCN2Cc2cn(CC)nc2C)cc1 (stereo not given)	112%
O=C(Nc1cc(C(F)(F)F)ccc1Cl)c1cc(C2CC2)on1	98.3%
COCCCNc1nc2c(-c3cccc(C(F)(F)F)c3)nnn2c2ccccc12	98.4%
Oc1cccc(C2c3[nH]c4ccccc4c3CCN2Cc2cnn(-c3ccccc3)c2)c1 (stereo not given)	93.5%

Reference: PubChem BioAssay AID1318 (The Scripps Research Institute Molecular Screening Center, 2008)
